Inconclusive results are not listed. The source made the active and inactive calls. Calls come from the whole dose curve; as a rule, active = well fitted cell-killing curve with a large enough effect; inconclusive = small, poorly fitted or top-dose-only effect; inactive = no such curve, though single readings can be large or run the other way.
Potency is the fitted concentration of half-maximal effect.

The assay can be described thus: qHTS of pediatric cancer cell lines to identify multiple opportunities for drug repurposing: Primary screen for NB-EBc1 cells (AID 1347095). The following applies: NB-EBc1 neuroblastoma viability, CellTiter-Glo luminescence, 48 h; series mostly up to 46 µM; activity change, negative = cytotoxic: at the top concentration. An excerpt:
Drug repurposing or repositioning has been offered as a strategy for drug development in oncology programs. This approach has special potential for childhood cancers and other rare or orphan diseases, where the expected return on new drug development has been a disincentive to pharmaceuticals. […] In this project we exploit the poly-pharmacology of drugs to discover new indications via phenotypic screening of a panel of 19 well-characterized cell lines derived from solid tumors seen in children and adolescents. The goal is to identify approved drugs with previously unrecognized anticancer properties that has the potential to reveal new mechanisms and biological processes involved in carcinogenesis or drug resistance. We employed a titration-based paradigm (quantitative high-throughput screening or qHTS), where all compounds were tested at multiple concentrations for their effect on cell viability. Concentration-response curves (CRCs) were derived directly from the primary screen, and both potency and efficacy values were used to identify compounds with robust bioactivity profiles. We screened the NIH Chemical Genomics Center (NCGC) Pharmaceutical Collection (NPC) and Mechanism Interrogation Plate (MIPE) small molecule collections of approved and investigational compounds against these cell lines; and measured metabolically active cells after 48 hours of compound treatment as a proxy for cell viability. […] Assay Submitter: Nathalia J. Martinez, National Center for Advancing Translational Sciences, National Institutes of Health, Rockville, MD, USA; email: natalia.martinez@nih.gov Shen, M et al. Quantitative high-throughput phenotypic screening of pediatric cancer cell lines identifies multiple opportunities for drug repurposing. Oncotarget 2017 Dec 19;9(4):4758-4772. PMID 29435139.
The cells were obtained from University of North Carolina (UNC), Pediatric Preclinical Testing Program (PPT), and Coriell Institute (CI). qHTS cell viability assay: Cells were assayed in growth media at a density of 500-1,000 cells/well. Five microliters of cells were dispensed into 1,536-well, white, solid-bottom, TC-treated plates (Greiner Bio One) using a multidrop dispenser and incubated at 37 degrees C, 5% CO2, under a humidified atmosphere for 5 hours. Twenty-three nanoliters of compounds and controls (neutral control DMSO or positive control bortezomib at final concentration of 2.3 µM) were subsequently transferred by Kalypsys pintool. For primary screens, the MIPE collection was tested at 11-point dilutions (final concentrations range from 0.78 nM to 46 µM) and the NPC collection at 8-point dilutions (final concentrations range from 0.59 nM to 46 µM). Compounds tested in follow-up screens were assayed at 11-point dilutions. Cells were incubated for 48 hours, followed by addition of 3 µL of CellTiter-Glo (Promega). After a 15 min incubation at room temperature, samples were analyzed for luminescence intensity using a ViewLux High-throughput CCD imager equipped with clear filters.
(In general: Quantitative high-throughput screening tests each substance at several concentrations.)
As to `Cc1cc(Nc2ncnc3ccc(-c4ccc(CNCCS(C)(=O)=O)o4)cc23)ccc1Oc1ccn2ncnc2c1`, the Potency is 4180 nM (active). On to `CC(=O)c1c(C)c2cnc(Nc3ccc(N4CCNCC4)cn3)nc2n(C2CCCC2)c1=O`, for which the Potency was 20900 nM (active). Regarding `CCCCCCCCCC(=O)N[C@@H](Cc1c[nH]c2ccccc12)C(=O)N[C@H](CC(N)=O)C(=O)N[C@@H](CC(=O)O)C(=O)N[C@@H]1C(=O)NCC(=O)N[C@@H](CCCN)C(=O)N[C@@H](CC(=O)O)C(=O)N[C@H](C)C(=O)N[C@@H](CC(=O)O)C(=O)NCC(=O)N[C@H](CO)C(=O)N[C@@H]([C@@H](C)CC(=O)O)C(=O)N[C@@H](CC(=O)c2ccccc2N)C(=O)O[C@@H]1C`, the “activity change, negative = cytotoxic” value is 73.1% (inactive). On to `CN1CCN(Cc2ccc(NC(=O)Nc3ccc(Oc4cc(NC(=O)C5CC5)ncn4)cc3)cc2C(F)(F)F)CC1`, for which the Potency is 935 nM (active). As to `Cc1coc2c1C(=O)C(=O)c1c-2ccc2c1CCCC2(C)C`, the Potency was 8330 nM (active).

Turning to `O=c1[nH]c(=O)n(C2CCCO2)cc1F` (stereo not given), the “activity change, negative = cytotoxic” value is -13.4% [at 92.7 µM] (inactive). Turning to `Cc1cc(Nc2cc(CN3CCOCC3)c3nc(C)c(Cc4ccc(Cl)cc4F)n3n2)n[nH]1`, the Potency was 4180 nM (active). Same read-out and setting: as for `CCc1c2c(nc3ccc(O)cc13)-c1cc3c(c(=O)n1C2)COC(=O)[C@]3(O)CC`, the figure is 1 nM (active); as for `Cc1cccc(C=NNc2cc(N3CCOCC3)nc(OCCc3ccccn3)n2)c1`, 1320 nM (active). The same measure, in the same setting: the result for `O=C(Nc1nc2cccc(-c3ccc(CN4CCS(=O)(=O)CC4)cc3)n2n1)C1CC1` reads 10500 nM (active); that for `Clc1ccc2ncc(-c3cccc(NC4CNC4)n3)n2c1`, 1480 nM (active). In the case of `COc1ccc(CC2c3cc(OC)c(OC)cc3CC[N+]2(C)CCC(=O)OCCCCCOC(=O)CC[N+]2(C)CCc3cc(OC)c(OC)cc3C2Cc2ccc(OC)c(OC)c2)cc1OC` (stereo not given), the activity change, negative = cytotoxic was 16.9% [at 9.22 µM] (inactive).

As for `NC(=O)c1c(OCc2c(F)cc(Br)cc2F)nsc1NC(=O)NCCCCN1CCCC1`, the Potency was 2640 nM (active).

As to `Cn1cc(-c2[nH]c3cc(NC(=O)[C@H](N)C4CCCCC4)cc4c3c2C=NNC4=O)cn1`, the Potency is 590 nM (active). `CCOc1ccccc1OCCNC(C)Cc1ccc(OC)c(S(N)(=O)=O)c1` (stereo not given): the “activity change, negative = cytotoxic” value was 6.19% (inactive). As for `O=C(CCCCCCC(=O)Nc1ccc([C@H]2O[C@@H](CSc3nc(-c4ccccc4)c(-c4ccccc4)o3)C[C@@H](c3ccc(CO)cc3)O2)cc1)NO`, the Potency is 8330 nM (active). On to `Nc1cccc(-c2cc3c(Oc4cccc(O)c4)ncnc3[nH]2)c1`, for which the Potency is 3720 nM (active). Still for that read-out and setting: as for `CCC1=C[C@@H]2CN(C1)Cc1c([nH]c3ccccc13)[C@@](C(=O)OC)(c1cc3c(cc1OC)N(C)[C@@H]1[C@@](O)(C(=O)OC)[C@H](OC(C)=O)[C@]4(CC)C=CCN5CC[C@]31[C@@H]54)C2`, the figure is 235 nM (active); as for `CC(C)c1ccc(Cn2ccc3c4c(N)nc(NC5CC5)nc4ccc32)cc1`, 4690 nM (active); as for `Cc1c(CN2CCN(S(C)(=O)=O)CC2)sc2c(N3CCOCC3)nc(-c3cnc(N)nc3)nc12`, 33.2 nM (active). On the same count and under the same terms, as for `C=C1C(=CC=C2CCC[C@]3(C)[C@@H]([C@H](C)C=C[C@H](C)C(C)C)CC[C@@H]23)C[C@@H](O)C[C@@H]1O`, the figure is 526 nM (active). On the same count and under the same terms, the result for `CC=C1NC(=O)[C@H]2CSSCCC=C[C@H](CC(=O)N[C@H](C(C)C)C(=O)N2)OC(=O)[C@H](C(C)C)NC1=O` reads 29.6 nM (active); that for `CC1(C)CC(=O)c2c(C(F)(F)F)nn(-c3ccc(C(N)=O)c(NC4CCC(OC(=O)CN)CC4)c3)c2C1` (stereo not given), 296 nM (active).

Take `O=C(Cc1ccc(-c2ccc(OCCN3CCOCC3)cc2)cn1)NCc1ccccc1`: the Potency is 14.8 nM (active). As for `O=C(Nc1cn[nH]c1-c1nc2ccc(CN3CCOCC3)cc2[nH]1)NC1CC1`, the Potency was 1480 nM (active). As for `COC(=O)c1ccc2c(C(=Nc3ccc(N(C)C(=O)CN4CCN(C)CC4)cc3)c3ccccc3)c(O)[nH]c2c1`, the Potency was 2090 nM (active). On to `CNC(=O)c1ccccc1Nc1nc(Nc2ccc(N3CCOCC3)cc2OC)ncc1Cl`, for which the Potency is 662 nM (active).

For the molecule `COCCn1c2c([n+](Cc3cnccn3)c1C)C(=O)c1ccccc1C2=O`, the Potency is 93.5 nM (active).

As for `Nc1cc(C(F)(F)F)c(-c2cc(N3CCOCC3)nc(N3CCOCC3)n2)cn1`, the Potency is 166 nM (active).

Regarding `CCCCc1nc2cc(C=CC(=O)NO)ccc2n1CCN(CC)CC`, the Potency is 590 nM (active). As to `COc1cc2c(Oc3ccc(-c4cnc(Nc5ccc(F)cc5)n(C)c4=O)cc3F)ccnc2cc1OCCCN1CCOCC1`, the Potency was 3320 nM (active). The same measure, in the same setting: the result for `Nc1ccc(C(=O)c2cc3c(ccc4ccccc43)[nH]2)cc1` reads 1660 nM (active); that for `Cn1c(=O)n(-c2ccc(C(C)(C)C#N)cc2)c2c3cc(-c4cnc5ccccc5c4)ccc3ncc21`, 372 nM (active); that for `CCN1CCN(Cc2ccc(-c3cc4c(N[C@H](C)c5ccccc5)ncnc4[nH]3)cc2)CC1`, 46.9 nM (active). Take `CCn1nnc2c(N3CCOCC3)nc(-c3ccc(NC(=O)Nc4ccc(C(=O)N5CCN(C)CC5)cc4)cc3)nc21`: the Potency was 743 nM (active). Consider `Nc1nc(-c2nn(Cc3ccccc3F)c3ncccc23)nc(N)c1N1CCOCC1`, for which the “activity change, negative = cytotoxic” value was -8.46% (inactive). For the molecule `Cn1c2ccccc2c2c3c(c4c5ccccc5n(CCC#N)c4c21)CNC3=O`, the Potency is 418 nM (active). In the case of `Clc1cccc(-n2nnnc2NCc2ccccc2Oc2ccccn2)c1Cl`, the “activity change, negative = cytotoxic” value was -5.04% (inactive). The same measure, in the same setting: the result for `C1Cc2[nH]nc(-c3nn[nH]n3)c2C1` reads 8.89% (inactive).

For `Cc1ccc(C(=O)Nc2ccc(CN3CCN(C)CC3)c(C(F)(F)F)c2)cc1C#Cc1cnc2cccnn12`, the Potency was 6620 nM (active).

(Values after PubChem BioAssay (NCATS).)
